# Experimental data taken from PubChem BioAssay (NCI).
# Values joined by “and” are separate entries in the source; they are usually repeats but may differ in a detail not shown here. Equal values may be shown once. This is part of a sample that, as a whole, favours compounds with a hit. Of some 83,000 tested, about 20% had one in any assay.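 96-well plates, one dose, 48 hours. Percent growth reported; active if below 10.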 Values without a mark were called inactive. Active and inactive are the calls of the source.
# System: HL-60(TB) leukemia
# Assay: NCI-60 one-dose screen, 48 h (100 = growth as untreated, 0 = no growth, -100 = all killed)
# Conditions: 10 µM unless noted
row,Structure (SMILES),growth
1,Clc1ccc(NC(Nc2ccc(Cl)cc2)C(Cl)(Cl)Cl)cc1,93.3% and 83.6%
2,COc1ccc2c(O)c(/C=C3\N=Nc4ccccc43)oc2c1C[C@@H]1CCNC[C@H]1F,61%
3,c1ccc2c(c1)cnc1ccccc12,94.9%
4,COC(=O)c1ccc2c(c1)C(=O)c1c-2n(CCCN)c(=O)c2cc([N+](=O)[O-])ccc12,-85.9% (active)
5,COc1cc(N2C(=O)[C@H](O)C2c2ccc(SC)cc2)cc(OC)c1OC (stereo partly specified),-41% (active)
6,O=C(Nc1ccc(OS(=O)(=O)c2ccc(F)cc2)cc1)C1CCCCCC1,56.4%
7,OCc1n(Cc2ccc3ccccc3c2)cc[n+]1Cc1ccc2ccccc2c1,6.82% (active)
8,COC12C=C/C(=C(/C(=O)OCc3ccncc3)C(=O)CCCCCCCCC3(OC)C=C/C(=C(/C(=O)OCc4ccncc4)C(=O)CCCCCCCC1)O3)O2,-22.9% (active)
9,COc1cc(CNC(=O)CCCCC[P+](c2ccccc2)(c2ccccc2)c2ccccc2)c(OC)c2c1OCO2,-2.75% (active)
10,O=C1C(=O)c2ccccc2C(O)=C1CC=C(Cl)Cl,31.3% and 44.6%
11,C[C@@H]1CCC[C@H]1CC(N)C(=O)O (stereo partly specified),112%
12,Nc1c(C(=O)Nc2cccc(Cl)c2)sc2nc3c(cc12)C(=O)CCC3,33.1%
13,Nc1nc2ncc(CCNc3ccc(C(=O)NC(CCC(=O)O)C(=O)O)cc3)nc2c(=O)[nH]1 (stereo unspecified),144%
14,O=Nc1ccc(NO)c2ccccc12,108% and 26.9%
15,CCC1CCC(C)NC1 (stereo unspecified),99.4%
16,O=C(c1c(F)ccc(NS(=O)(=O)N2CC[C@@H](F)C2)c1F)c1c[nH]c2ncc(-c3cnc(C4CC4)nc3)cc12,35.6%
17,COc1ccc(C(=O)N2NC(=O)/C(=C/c3ccccc3F)N=C2c2ccccc2)cc1,93.9%
18,CC1=C/C(=C(\c2ccc(N(C)C)cc2)c2ccc([N+](C)(C)C)cc2)C=CC1=[N+](C)C,98.6%
19,CC(=O)N1c2ccccc2NC2=C(C(=O)N(C)C2(C)C)C1C (stereo unspecified),7.5% (active)
20,COc1ccc(C2C3=C(COC3=O)N(CCO)c3cc4c(cc32)OCCO4)cc1 (stereo unspecified),82.1%
21,COc1ccc(CCNC(=S)NN)cc1OC,92.1%
22,C=C(C[C@](O)(C(=O)/C=C/c1ccc(Cl)cc1)C(=O)OC)c1ccccc1,59.2%
23,ClCC(Cl)[C@@H]1CC2C=CC1C2 (stereo partly specified),104%
24,COC1=CC(=O)c2nc(Cl)ccc2C1=O,-30.1% (active)
25,CCOC(=O)c1cc(C(=O)OCC)c(C)nc1C,96.9%
26,N#Cc1c(C(F)(F)F)cc(Nc2ccc3nc(NCCN4CCCC4)oc3c2)n2c1nc1ccccc12,86.6%
